Screening results from PubChem.
This is a sample that favours compounds with a hit; in the whole collection about 0.92% have one here.
BLM helicase inh – inhibitors of human Bloom syndrome helicase BLM; P54132; recombinant BLM DNA unwinding, fluorescence dequenching; Potency, µM (top dose mostly 56.1 µM), for inactives: at the top dose activity change, negative = inhibition, hits mostly inhibitors; 350,000 compounds, 0.2% hits;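 also: plate controls were vehicle for no effect and no enzyme for full effect; nearly all actives have a fitted effect of over 35% in size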
RECQ1 inh-1 – inhibitors of human RECQ1 DNA helicase; P46063; RECQ1 DNA unwinding, red fluorescence kinetic read; Potency, µM (series often up to 57.3 µM), for the others: at the top dose activity, negative = inhibition, actives largely listed as inhibitors; 240,000 compounds, 0.54% hits;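 also: plate controls were vehicle for no effect and no enzyme for full effect; nearly all actives have a fitted effect of over 30% in size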
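RECQ1T1 50 nM; forked duplex (20 bp + 30-nt ss tails) 200 nM, ATP 2 mM final; pH 8.0, 2 mM MgCl2, 2.5 ug/ml poly(dI-dC); 15 min compound preincubation; discontinuous kinetic read over 2 h at RT.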
TDP1 inh – blocks human tyrosyl-DNA phosphodiesterase 1; Q9NUW8; recombinant TDP1, AlphaScreen DNA substrate cleavage; Potency, µM (series often up to 130 µM), for inactives: at the highest dose activity change, negative = inhibition, hits mostly inhibitors; 350,000 compounds, 0.28% hits; also: nearly all actives have a fitted effect of over 40% in size
Target sequence (Q9NUW8 whole entry, looked up): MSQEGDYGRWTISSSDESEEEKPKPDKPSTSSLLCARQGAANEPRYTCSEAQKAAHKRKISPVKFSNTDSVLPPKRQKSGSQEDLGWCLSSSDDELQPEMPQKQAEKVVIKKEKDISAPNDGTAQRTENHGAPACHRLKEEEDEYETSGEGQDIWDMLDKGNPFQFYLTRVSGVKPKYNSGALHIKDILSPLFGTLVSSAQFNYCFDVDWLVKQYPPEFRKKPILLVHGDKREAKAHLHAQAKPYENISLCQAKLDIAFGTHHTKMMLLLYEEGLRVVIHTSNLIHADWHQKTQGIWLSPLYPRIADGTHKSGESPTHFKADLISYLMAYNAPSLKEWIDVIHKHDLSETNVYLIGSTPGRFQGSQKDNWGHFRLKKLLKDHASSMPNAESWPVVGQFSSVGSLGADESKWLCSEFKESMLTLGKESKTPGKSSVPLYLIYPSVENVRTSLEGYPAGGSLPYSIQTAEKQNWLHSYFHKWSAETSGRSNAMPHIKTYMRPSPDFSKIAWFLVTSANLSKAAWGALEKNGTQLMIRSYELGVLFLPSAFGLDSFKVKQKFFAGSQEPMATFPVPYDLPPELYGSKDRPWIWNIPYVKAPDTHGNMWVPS
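Recombinant E. coli-expressed Tdp1 (1 nM) preincubated with compound 15 min at RT, then 5'-biotin/3'-phosphotyrosine-FITC DNA substrate (15 nM) added for 5 min. AlphaScreen beads (10 ug/ml) added, 10 min RT; tyrosine-FITC cleavage read as signal loss.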
FEN1 inh – inhibitors of human flap endonuclease 1. Recombinant FEN1 flap cleavage, fluorescence, 15 min. Potency, µM (doses to about 114 µM), inactives show top-dose activity change, negative = inhibition, actives largely listed as inhibitors. P39748. 390,000 compounds, 0.35% hits; also: nearly all actives have a fitted effect of over 65% in size
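With each library titrated from low to high concentration, compounds met 10 nM FEN1 for 15 min at room temperature before 50 nM substrate was added; readings at 0 and 15 min fed four-parameter Hill curve fits.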
APEX1 inh – inhibitors of human APE1 endonuclease; P27695; recombinant APE1, TAMRA/BHQ-2 abasic DNA cleavage fluorescence; Potency, µM (top dose mostly 65.8 µM), for the others: at the highest dose activity change, negative = inhibition, most hits filed as inhibitors; 350,000 compounds, 0.35% hits; AID 2517;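 also: plate controls were vehicle for no effect and reference inhibitor for full effect; nearly all actives have a fitted effect of over 55% in size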
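Readout is kinetic fluorescence (ex 525, em 598 nm) from cleavage of 50 nM TAMRA/BHQ-2 THF abasic duplex by 0.75 nM APE1, compound added 15 min beforehand at RT.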
RECQ1 inh conf – confirmation of human RECQ1 helicase inhibitors. shares compounds with RECQ1 inh-1. RECQ1 helicase DNA unwinding, fluorescence. Potency, µM (series often up to 229 µM), for the others: at the top dose activity change, negative = inhibition, actives largely listed as inhibitors. 610 compounds, 28% hits. AID 2708; also: nearly all actives have a fitted effect of over 45% in size
ADP FP counter – ADP displacement flagged in RECQ1 inhibitor counter-screen; 530 compounds, 27% hits; shares compounds with RECQ1 inh-1; ADP fluorescence polarization displacement counterscreen; Potency, µM (titrated, usually from 228 µM), without a hit: at the highest dose activity change, negative = inhibition, actives largely listed as inhibitors; also: nearly all actives have a fitted effect of over 45% in size
RECQ1 inh-2 – confirmation of human RECQ1 helicase inhibitors; Potency, µM (doses to about 119 µM), without a hit: at the top dose activity, negative = inhibition, usual class: inhibitors; shares compounds with RECQ1 inh-1; 1,100 compounds, 15% hits; recombinant RECQ1 DNA unwinding, red fluorescence; also: nearly all actives have a fitted effect of over 50% in size
Active calls of the source: *; i = inactive; ? = inconclusive; . = not tested or not shown; [ ] = dose if it differs, or a comment. Calls follow the shape of the dose curve; as a rule, active = well fitted curve in the direction sought with a large enough effect; inconclusive = small, poorly fitted or top-dose-only effect, or another doubt; inactive = no such curve, though single readings can be large; an effect the other way counts as inactive or inconclusive. Unless noted, % is scaled to controls: 0 for no effect and ±100 for the full control effect; potency is read from the fitted curve at half-maximal effect.

SMILES	BLM helicase inh	RECQ1 inh-1	TDP1 inh	FEN1 inh	APEX1 inh	RECQ1 inh-2	others
O=C(Cn1c(=O)n(-c2ccc(F)c(Cl)c2)c(=O)c2sc3ccccc3c21)NC1CCCCC1	-2%	.	4%	9%	.	.
Cc1ccc(-n2nnc(-c3nccs3)n2)cc1	3%	0.89µM*	3%	-8%	?	0%	RECQ1 inh conf=12%[114 µM];ADP FP counter=32%[91.9 µM]
Cc1nc2ccc(C(=O)Nc3cccc([N+](=O)[O-])c3)cc2s1	-2%	?	-10%	-6%	-9%	-6%
COc1ccccc1-c1no[n+]([O-])c1C#N	.	.	.	.	-2%	.
COc1ccccc1Oc1nc2ccccn2c(=O)c1/C=C(\C#N)C(=O)Nc1c(C)n(C)n(-c2ccccc2)c1=O	-9%	0%	4%	6%	2%	.	RECQ1 inh conf=5%;ADP FP counter=28%
O=C(CSc1n[nH]c(-c2ccccc2)n1)c1ccc(O)c(O)c1	-2%	20µM*	2%	-1%	?	?
C=CCSC1=NC(=O)/C(=C/c2cccs2)S1	-2%	-2%	3%	-2%	0%	.
CNc1ccc(Br)cc(C(=O)/C=C/c2ccc(OC)cc2)c1=O	?	?	-11%	4%	?	-13%
O=c1c2c3c(sc2[nH]c(=S)n1Cc1ccco1)CCC3	-30%	13µM*	?	?	?	.	RECQ1 inh conf=45µM*;ADP FP counter=?
CCCCN(c1ccccc1)S(=O)(=O)c1ccc2c(c1)CCN2C(=O)CCC(=O)O	-4%	-10%	1%	-2%	-9%	.	RECQ1 inh conf=0%;ADP FP counter=?
CNS(=O)(=O)c1ccc2nc(NC(=O)/C=C/c3ccco3)sc2c1	-4%	?	?	-24%	?	-21%
CCCCN1C=CC(=C2C(=O)c3ccccc3C2=O)C=C1	-1%	?	-5%	1%	4%	-12%
Cc1ccc(C)c2[nH]c(=O)c(CN(Cc3ccc4c(c3)OCO4)Cc3nnnn3Cc3ccco3)cc12	-17%	22µM*	4%	-1%	?	-13%
Cc1cc2c(s1)c1cnn(Cc3ccc(C(F)(F)F)cc3F)c(=O)c1n2C	.	.	-2%	.	.	.
CC(C)(C)n1ncc2c(=O)n(Cc3c(Cl)cccc3Cl)cnc21	.	.	.	-14%	-1%	.
Cc1[nH][nH]c(=O)c1C(c1ccc(-c2ccc(Cl)c(Cl)c2)o1)c1c(C)[nH][nH]c1=O	-26%	?	13%	-22%	?	?
Cn1cnc([N+](=O)[O-])c1Oc1cccc2ccccc12	1%	5µM*	4%	-5%	18%	-16%
COc1cc(OC)cc(C(=O)NNC(=O)c2ccc(S(=O)(=O)N3CC(C)OC(C)C3)cc2)c1 (configuration not stated)	1%	0%	3%	-3%	-12%	.	RECQ1 inh conf=10%;ADP FP counter=-1%
CC1CCN(S(=O)(=O)c2ccc3c(c2)CCN3C(=O)CCC(=O)O)CC1	1%	-1%	5%	-4%	-1%	.	RECQ1 inh conf=4%;ADP FP counter=-1%
COc1cc(C(=O)OC(C)C(=O)NC2CCCCC2C)c([N+](=O)[O-])cc1OC (configuration not stated)	.	.	.	3%	-7%	.
CCCN1C(=O)/C(=C/c2ccco2)SC1=Nc1ccc(OC)cc1	-21%	25µM*	11%	2%	?	-9%
C#CCN1C(=O)S/C(=C\c2ccc(-c3ccc(Cl)c(C(=O)O)c3)o2)C1=O	-7%	.	.	?	4%	.
COc1ccc(C)cc1S(=O)(=O)Nc1ccccc1	-2%	-5%	-2%	-6%	-1%	.
CN(C)CC1CCn2c(c(C3=C(c4cn(C)c5ccccc45)C(=O)NC3=O)c3ccccc32)C1 (configuration not stated)	-5%	?	13%	.	-5%	79µM*
CCc1cc2c(=O)c(-c3ccc4c(c3)OCCO4)coc2c(CN2CCCCC2C)c1O (configuration not stated)	-3%	?	8%	-17%	-6%	-13%
SMILES	BLM helicase inh	RECQ1 inh-1	TDP1 inh	FEN1 inh	APEX1 inh	RECQ1 inh-2	others
Cn1c(=O)n(Cc2ccco2)c(=N)c2c3c(sc21)CCC3	-4%	-9%	-2%	1%	3%	.
O=c1cc(-c2ccccc2)n2c(SCc3ccccc3Cl)nnc2[nH]1	-7%	.	3%	-4%	.	.
Cc1ccccc1OCCCCc1c(C)n[nH]c1C	-3%	?	6%	-18%	-1%	-14%
C=C(C)Cn1c(SCC(=O)Nc2ccccc2C)nc2sc3c(c2c1=O)CCCC3	-2%	.	.	-6%	.	.
CC(=O)Nc1cc(-c2nn3c(C)nnc3s2)ccc1C	3%	5%	1%	-1%	3%	.
Cc1c(P(=S)(c2ccccc2)c2ccccc2)c2ccccc2n1C/C=C/c1ccccc1	.	.	0%	.	.	.
O=C(O)CSc1nnc(Cn2nnc3ccccc32)n1CCc1ccccc1	-2%	0%	1%	4%	10%	.	RECQ1 inh conf=8%;ADP FP counter=8%
Cc1cc(C(=O)CSc2nnc(-c3ccccc3)n2-c2ccccc2)c(C)n1-c1ncn[nH]1	-11%	35µM*	-11%	-33%	1%	?
O=C(Cn1ncc(Cl)c(Cl)c1=O)N1CCOCC1	-4%	-2%	0%	-2%	-4%	.
COC(=O)c1sc2ccccc2c1NC(=O)c1ccc(S(=O)(=O)N2CCCCC2C)cc1 (configuration not stated)	-4%	5%	3%	-10%	-5%	.	RECQ1 inh conf=4%;ADP FP counter=-5%
O=C(O)CC(CC(=O)Nc1ccccc1C(=O)O)c1ccccc1 (configuration not stated)	-2%	-3%	.	-7%	-2%	.	RECQ1 inh conf=25%;ADP FP counter=0%
Cc1cccc(C)c1OCC(=O)N[C@@H](Cc1ccccc1)[C@@H](O)C[C@H](Cc1ccccc1)NC(=O)[C@H](C(C)C)N1CCCNC1=O	1%	.	.	-28%	.	.
O=C(O)c1ccc(NC(=O)C2CC=CCC2C(=O)O)cc1 (configuration not stated)	4%	i	.	-1%	?	.
Cc1cc[n+](CC(=O)c2ccc(F)cc2)c2ccccc12	.	.	.	13%	.	.
COC(=O)Cn1c(=NC(=O)c2ccc(S(=O)(=O)N3CCc4ccccc4C3)cc2)sc2cc(OC)ccc21	-3%	i	-3%	-1%	12%	.	RECQ1 inh conf=0%;ADP FP counter=10%
